PubChem BioAssay AID1159580 (chemical genetic matrix, 2015)
Several values for one entry are separate records, joined by “and”; a condition that tells them apart may be missing. Equal values may be shown once. Screen size: about 5,500 compounds; about 2,000 (36%) were called active. Not shown: some 18% with an inconclusive outcome. Cut-off read from the data, not from the text of the source: active = normalized growth mostly below about 0.91 (no sharp cut-off); inconclusive = no clear call, values can overlap the other calls; inactive = mostly above about 0.92. The list shows a part of the results.

Experiment: chemical genetic growth profiling, strain panel (AID 1159580);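 note: tested at 20 µM; growth read once vehicle control cultures reached saturation at 30 °C; 1 = growth at the plate median or of vehicle wells; lower values mean less growth of the strain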
Settings: S. cerevisiae deletion strains, growth OD

Measured: normalized growth

CCCCC1C(=O)N(c2ccccc2)N(c2ccccc2)C1=O
inactive: locus YAL013W, strain DEP1, stronger effect = lower value 0.971 and 0.998 | locus YAL021C, strain ccr4, stronger effect = lower value 0.999 | locus YAL026C, strain drs2, stronger effect = lower value 0.982 | locus YAL030W, strain snc1, stronger effect = lower value 0.987 | locus YAL040C, strain CLN3, stronger effect = lower value 0.963 | locus YBL061C, strain skt5, stronger effect = lower value 0.997 | locus YBR009C, strain hhf1, stronger effect = lower value 1.01 | locus YBR021W, strain FUR4, stronger effect = lower value 1.01 | locus YBR023C, strain chs3, stronger effect = lower value 0.998 | locus YBR171W, strain sec66, stronger effect = lower value 0.977 | locus YBR229C, strain ROT2, stronger effect = lower value 0.983 | locus YBR231C, strain swc5, stronger effect = lower value 1 | locus YBR279W, strain paf1, stronger effect = lower value 1.02 | locus YCL011C, strain gbp2, stronger effect = lower value 1 | locus YCL016C, strain dcc1, stronger effect = lower value 1 | locus YCL029C, strain bik1, stronger effect = lower value 1.01 | locus YCL061C, strain MRC1 (second series), stronger effect = lower value 0.998 | locus YCL061C, strain MRC1, stronger effect = lower value 0.983 | locus YCL069W, strain vba3, stronger effect = lower value 0.999 | locus YCR088W, strain abp1, stronger effect = lower value 0.985 | locus YDL005C, strain med2, stronger effect = lower value 1 | locus YDL035C, strain GPR1, stronger effect = lower value 0.989 | locus YDL040C, strain nat1, stronger effect = lower value 0.99 | locus YDL074C, strain BRE1, stronger effect = lower value 1.02 | locus YDL101C, strain DUN1, stronger effect = lower value 1.01 | locus YDL134C, strain PPH21, stronger effect = lower value 0.986 | locus YDL185W, strain tfp1, stronger effect = lower value 0.994 | locus YDL192W, strain arf1, stronger effect = lower value 0.988 | locus YDR001C, strain nth1, stronger effect = lower value 0.984 | locus YDR069C, strain doa4, stronger effect = lower value 0.982 | locus YDR101C, strain arx1, stronger effect = lower value 1.01 | locus YDR137W, strain rgp1, stronger effect = lower value 0.915 | locus YDR150W, strain NUM1, stronger effect = lower value 0.99 and 0.997 | locus YDR159W, strain sac3, stronger effect = lower value 0.972 | locus YDR162C, strain NBP2, stronger effect = lower value 0.976 | locus YDR195W, strain ref2 0.992 | locus YDR297W, strain sur2, stronger effect = lower value 0.989 | locus YDR318W, strain mcm21, stronger effect = lower value 1.01 | locus YDR334W, strain swr1, stronger effect = lower value 0.994 | locus YDR335W, strain msn5, stronger effect = lower value 0.997 | locus YDR363W, strain ESC2, stronger effect = lower value 1.03 | locus YDR388W, stronger effect = lower value 1 | locus YDR392W, strain spt3, stronger effect = lower value 0.969 | locus YDR502C, strain sam2, stronger effect = lower value 0.986 | locus YEL003W, strain gim4, stronger effect = lower value 1 | locus YEL037C, strain rad23, stronger effect = lower value 0.991 | locus YEL061C, strain CIN8 (second series), stronger effect = lower value 0.983 | locus YEL061C, strain CIN8, stronger effect = lower value 0.981 | locus YER002W, strain NOP16, stronger effect = lower value 0.974 | locus YER015W, strain faa2, stronger effect = lower value 0.998 | locus YER016W, strain bim1, stronger effect = lower value 0.99 | locus YER110C, stronger effect = lower value 0.993 | locus YER111C, strain swi4, stronger effect = lower value 0.979 | locus YER155C, strain BEM2 (second series), stronger effect = lower value 1.03 | locus YER155C, strain BEM2, stronger effect = lower value 1.01 | locus YER167W, strain BCK2, stronger effect = lower value 0.987 | locus YFR010W, strain ubp6, stronger effect = lower value 0.991 | locus YGL078C, strain dbp3, stronger effect = lower value 1.01 | locus YGL086W, strain mad1, stronger effect = lower value 0.963 | locus YGL167C, strain pmr1, stronger effect = lower value 0.977 | locus YGL173C, strain kem1, stronger effect = lower value 0.983 | locus YGL227W, strain vid30, stronger effect = lower value 1 | locus YGL240W, strain doc1, stronger effect = lower value 1.01 | locus YGL248W, strain PDE1, stronger effect = lower value 0.991 | locus YGL253W, strain hxk2, stronger effect = lower value 0.994 | locus YGR078C, strain PAC10, stronger effect = lower value 1.02 and 0.981 | locus YGR135W, strain pre9, stronger effect = lower value 0.994 | locus YGR229C, strain SMI1, stronger effect = lower value 0.983 and 1 | locus YGR252W, strain gcn5, stronger effect = lower value 0.922 | locus YHR013C, strain ard1, stronger effect = lower value 0.992 | locus YHR027C, strain rpn1, stronger effect = lower value 0.99 | locus YHR030C, strain SLT2, stronger effect = lower value 0.992 and 0.937 | locus YHR079C, strain IRE1 (second series), stronger effect = lower value 1 | locus YHR079C, strain IRE1, stronger effect = lower value 0.917 | locus YHR094C, strain hxt1, stronger effect = lower value 0.991 | locus YHR129C, strain ARP1, stronger effect = lower value 0.994 | locus YHR142W, strain chs7, stronger effect = lower value 1.03 | locus YHR200W, strain rpn10, stronger effect = lower value 1 | locus YIL066C, strain RNR3, stronger effect = lower value 0.991 | locus YIL073C, strain SPO22, stronger effect = lower value 1.01 | locus YIL125W, strain kgd1, stronger effect = lower value 0.98 | locus YIR030C, strain dcg1, stronger effect = lower value 0.993 | locus YJL092W, strain hpr5, stronger effect = lower value 0.985 | locus YJL095W, strain BCK1 (second series), stronger effect = lower value 0.996 | locus YJL095W, strain BCK1, stronger effect = lower value 1.03 and 0.938 | locus YJL115W, strain asf1, stronger effect = lower value 0.99 | locus YJL129C, strain trk1, stronger effect = lower value 0.999 | locus YJL134W, strain LCB3, stronger effect = lower value 0.977 | locus YJL154C, strain vps35, stronger effect = lower value 0.991 | locus YJL164C, strain tpk1, stronger effect = lower value 1.01 | locus YJL166W, strain qcr8, stronger effect = lower value 1.01 | locus YJL168C, strain set2, stronger effect = lower value 0.988 | locus YJL187C, strain SWE1 (second series), stronger effect = lower value 1.01 | locus YJL187C, strain SWE1, stronger effect = lower value 0.988 | locus YJR043C, strain POL32, stronger effect = lower value 1.04 | locus YJR066W, strain TOR1, stronger effect = lower value 0.915
